# Results published in PubChem BioAssay (NCATS).
# “And” between values parts separate entries of the source, which are not always exact repeats. Equal entries are not always repeated. Values without a mark were called inactive.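 Rule for the calls: active = compounds whose dose series gives a full or clear partial fitted curve of increased nuclear translocation; inconclusive = weak partial curve or effect only at the top dose; inactive = no dose-dependent translocation response.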
# Molecular target: Glucocorticoid receptor (Homo sapiens) (UniProt P04150)
# Experiment: GR-GFP Redistribution (AID 450)
# Conditions: U2OS GR-GFP nuclear translocation, laser cytometry, 2 h
# Potency is the fitted concentration of half-maximal effect.
# Glucocorticoid receptor (Homo sapiens), sequence (P04150 whole entry, looked up): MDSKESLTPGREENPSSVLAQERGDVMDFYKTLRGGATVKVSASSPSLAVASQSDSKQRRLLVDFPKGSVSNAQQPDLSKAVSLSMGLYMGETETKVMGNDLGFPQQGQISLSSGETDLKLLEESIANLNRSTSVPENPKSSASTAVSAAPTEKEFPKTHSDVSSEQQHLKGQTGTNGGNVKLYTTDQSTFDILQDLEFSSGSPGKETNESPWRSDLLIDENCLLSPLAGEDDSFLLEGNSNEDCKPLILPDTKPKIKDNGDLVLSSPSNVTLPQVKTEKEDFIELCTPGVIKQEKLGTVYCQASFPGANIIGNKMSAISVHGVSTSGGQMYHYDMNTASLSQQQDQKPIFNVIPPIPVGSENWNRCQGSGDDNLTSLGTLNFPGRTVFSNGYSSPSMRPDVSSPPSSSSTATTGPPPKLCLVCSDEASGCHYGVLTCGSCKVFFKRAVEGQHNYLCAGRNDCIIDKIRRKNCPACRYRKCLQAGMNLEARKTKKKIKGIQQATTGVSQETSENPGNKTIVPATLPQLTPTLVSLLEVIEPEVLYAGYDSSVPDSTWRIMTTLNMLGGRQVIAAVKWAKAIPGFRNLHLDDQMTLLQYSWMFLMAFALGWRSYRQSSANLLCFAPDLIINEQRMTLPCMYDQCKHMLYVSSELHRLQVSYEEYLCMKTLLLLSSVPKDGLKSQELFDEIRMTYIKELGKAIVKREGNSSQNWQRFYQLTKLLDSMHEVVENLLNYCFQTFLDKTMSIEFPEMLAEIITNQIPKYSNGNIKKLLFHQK
row,Compound,Potency
1,CCOC(=O)c1cncn1[C@H](C)c1ccccc1,> 46 µM
2,CC[C@@]1(O)C(=O)OCc2c1cc1n(c2=O)Cc2cc3ccccc3nc2-1,> 46 µM and > 20.6 µM
3,CNCCc1ccc(O)c(O)c1,> 46 µM
4,CC1=NN=C(c2ccc(N)cc2)c2cc3c(cc2C1)OCO3,> 46 µM
5,NC(=NCCC[C@H](N)C(=O)O)N[N+](=O)[O-],> 46 µM
6,CCCCc1ccc(C(=O)O)nc1,> 46 µM and > 20.6 µM
7,Cc1nccc2c1[nH]c1ccccc12,> 46 µM and > 20.6 µM
8,COc1ccc(C(=O)c2c(C)n(CCN3CCOCC3)c3cc(I)ccc23)cc1,> 46 µM
9,O=C(O)CC[N+](=O)[O-],> 46 µM
10,c1ccc2sc(C3(N4CCCCC4)CCCCC3)cc2c1,> 46 µM
11,S=C(NC1CCCCC1)N1CCC(c2cnc[nH]2)CC1,> 46 µM
12,COC(=O)[C@@H](N)CCCN=C(N)N[N+](=O)[O-],> 46 µM
13,CCCN1CCO[C@@H]2c3cc(O)ccc3OC[C@H]21,> 46 µM
14,C[C@@H](N)Cc1cnc[nH]1,> 46 µM
15,CC(C)Oc1cccnc1N(C)C1CCN(Cc2ccccc2)CC1,> 46 µM
16,O=C(O)Cc1cnc[nH]1,> 46 µM

row,Compound,Potency
1,CC(=O)OCC1=C(C(=O)O)N2C(=O)[C@@H](N)[C@@H]2SC1,> 20.6 µM
2,C#CCOC(=O)C1=CCCN(C)C1,> 46 µM
3,CNCCc1c[nH]c2ccc(O)cc12,> 46 µM
4,Cc1nc(-c2ccc(-c3ccc(C(=O)N4CCc5cc6c(cc54)C4(CCN(C)CC4)CO6)cc3)c(C)c2)no1,> 46 µM
5,CCCN1CCC[C@H](c2cccc(O)c2)C1,> 46 µM
6,Cc1c(C(=O)c2cccc3ccccc23)c2cccc3c2n1[C@H](CN1CCOCC1)CO3,> 46 µM
7,NCc1cc(=O)[nH]o1,> 46 µM
8,c1ccc(CCCN2CCN(CCOC(c3ccccc3)c3ccccc3)CC2)cc1,> 46 µM
9,Clc1cnc(Oc2ccc(Oc3ncc(Cl)cc3Cl)cc2)c(Cl)c1,> 46 µM
10,CN[C@@H]1C[C@@H](c2ccc(Cl)c(Cl)c2)c2ccccc21,> 46 µM
11,O=c1cccc2n1CC1CNC[C@H]2C1,> 20.6 µM and > 46 µM
12,CCCN(CCC)[C@@H]1CCc2ccc(O)cc2C1,> 46 µM
13,O=C1CCCN1CC#CCN1CCCC1,> 46 µM
14,NCCc1c[nH]c2ccc(O)cc12,> 46 µM and > 20.6 µM
15,CC(=O)NCCc1c[nH]c2ccccc12,> 46 µM
